# Results taken from ChEMBL document CHEMBL1961873, “Compounds: GSK PKIS; Assays: Nanosyn kinase panel” (2012).
# Legend:
# [1] = target: Sphingosine kinase 1 (Homo sapiens) (UniProt Q9NYA1); conditions: at 1 µM;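 also: mean SPHK1 inhibition value reported from the GSK PKIS kinase panel screen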
# [2] = target: T1, Sphingosine kinase 2 (Homo sapiens) (UniProt Q9NRA0); conditions: at 0.1 µM
# T1 sequence (whole entry): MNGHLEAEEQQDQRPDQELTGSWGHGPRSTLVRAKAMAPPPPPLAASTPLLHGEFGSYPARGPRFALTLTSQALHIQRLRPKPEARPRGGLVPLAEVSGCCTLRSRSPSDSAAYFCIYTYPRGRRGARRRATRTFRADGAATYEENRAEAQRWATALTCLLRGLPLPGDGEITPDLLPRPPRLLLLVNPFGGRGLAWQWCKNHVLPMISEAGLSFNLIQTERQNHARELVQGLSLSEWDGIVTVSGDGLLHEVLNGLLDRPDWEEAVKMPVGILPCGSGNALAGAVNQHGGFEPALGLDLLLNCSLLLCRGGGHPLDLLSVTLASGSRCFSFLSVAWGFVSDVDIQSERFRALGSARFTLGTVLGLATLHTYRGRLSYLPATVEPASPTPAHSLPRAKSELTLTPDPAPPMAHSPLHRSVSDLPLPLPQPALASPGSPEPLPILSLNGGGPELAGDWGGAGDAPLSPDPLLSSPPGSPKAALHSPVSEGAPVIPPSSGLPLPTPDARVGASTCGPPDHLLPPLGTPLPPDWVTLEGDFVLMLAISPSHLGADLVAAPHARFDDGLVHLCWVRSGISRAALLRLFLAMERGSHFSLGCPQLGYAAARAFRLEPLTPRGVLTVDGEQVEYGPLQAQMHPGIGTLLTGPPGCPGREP
# [3] = target: T1, Sphingosine kinase 2 (Homo sapiens); conditions: at 1 µM
# [4] = target: Casein kinase II subunit alpha (Homo sapiens) (UniProt P68400); conditions: at 0.1 µM
# [5] = target: Casein kinase II subunit alpha (Homo sapiens) (UniProt P68400); conditions: at 1 µM
# [6] = target: T2, Inhibitor of nuclear factor kappa-B kinase subunit alpha (Homo sapiens) (UniProt O15111); conditions: at 0.1 µM
# T2 sequence (whole entry): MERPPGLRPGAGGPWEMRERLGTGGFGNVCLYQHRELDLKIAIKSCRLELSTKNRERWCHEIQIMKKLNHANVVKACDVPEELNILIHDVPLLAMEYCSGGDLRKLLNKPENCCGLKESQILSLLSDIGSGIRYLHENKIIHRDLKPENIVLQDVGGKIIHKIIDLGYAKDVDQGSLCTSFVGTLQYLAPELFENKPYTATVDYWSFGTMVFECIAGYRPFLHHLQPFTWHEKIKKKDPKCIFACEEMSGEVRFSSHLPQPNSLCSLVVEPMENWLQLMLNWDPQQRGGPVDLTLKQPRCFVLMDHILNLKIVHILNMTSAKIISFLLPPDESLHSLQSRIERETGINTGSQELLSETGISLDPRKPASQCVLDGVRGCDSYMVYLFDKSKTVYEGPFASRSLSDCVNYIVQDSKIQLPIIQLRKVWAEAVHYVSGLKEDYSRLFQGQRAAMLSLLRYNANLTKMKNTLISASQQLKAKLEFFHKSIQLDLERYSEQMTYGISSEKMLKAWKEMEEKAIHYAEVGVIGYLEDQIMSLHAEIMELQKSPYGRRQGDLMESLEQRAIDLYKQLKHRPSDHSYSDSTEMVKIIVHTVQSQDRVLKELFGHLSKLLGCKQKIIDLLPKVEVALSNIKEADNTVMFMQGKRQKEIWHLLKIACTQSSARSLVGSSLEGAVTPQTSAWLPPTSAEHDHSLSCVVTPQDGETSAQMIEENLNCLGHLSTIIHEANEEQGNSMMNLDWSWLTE
# [7] = target: T2, Inhibitor of nuclear factor kappa-B kinase subunit alpha (Homo sapiens); conditions: at 1 µM
# [8] = target: T3, Inhibitor of nuclear factor kappa-B kinase subunit beta (Homo sapiens) (UniProt O14920); conditions: at 0.1 µM
# T3 sequence (whole entry): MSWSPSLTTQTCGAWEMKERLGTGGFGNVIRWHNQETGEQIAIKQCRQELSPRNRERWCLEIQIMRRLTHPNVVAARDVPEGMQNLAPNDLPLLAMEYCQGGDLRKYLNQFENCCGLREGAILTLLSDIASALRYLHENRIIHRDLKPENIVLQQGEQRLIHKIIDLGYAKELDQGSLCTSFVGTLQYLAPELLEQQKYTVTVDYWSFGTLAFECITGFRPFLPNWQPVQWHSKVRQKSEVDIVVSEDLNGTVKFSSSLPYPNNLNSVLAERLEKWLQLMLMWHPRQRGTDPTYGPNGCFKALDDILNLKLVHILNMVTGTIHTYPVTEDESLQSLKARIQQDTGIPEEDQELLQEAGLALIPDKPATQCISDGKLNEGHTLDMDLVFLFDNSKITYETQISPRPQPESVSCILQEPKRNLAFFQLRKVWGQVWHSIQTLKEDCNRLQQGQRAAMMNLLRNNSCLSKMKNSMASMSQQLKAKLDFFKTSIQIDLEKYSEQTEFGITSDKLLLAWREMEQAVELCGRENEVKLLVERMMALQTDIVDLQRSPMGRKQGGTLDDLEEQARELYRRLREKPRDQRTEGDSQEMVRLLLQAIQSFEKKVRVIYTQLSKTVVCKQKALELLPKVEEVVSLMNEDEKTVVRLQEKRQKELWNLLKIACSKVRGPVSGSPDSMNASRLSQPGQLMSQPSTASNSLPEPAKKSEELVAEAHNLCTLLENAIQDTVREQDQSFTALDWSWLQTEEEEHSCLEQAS
# [9] = target: T3, Inhibitor of nuclear factor kappa-B kinase subunit beta (Homo sapiens); conditions: at 1 µM
# [10] = target: T4, Inhibitor of nuclear factor kappa-B kinase subunit epsilon (Homo sapiens) (UniProt Q14164); conditions: at 0.1 µM
# T4 sequence (whole entry): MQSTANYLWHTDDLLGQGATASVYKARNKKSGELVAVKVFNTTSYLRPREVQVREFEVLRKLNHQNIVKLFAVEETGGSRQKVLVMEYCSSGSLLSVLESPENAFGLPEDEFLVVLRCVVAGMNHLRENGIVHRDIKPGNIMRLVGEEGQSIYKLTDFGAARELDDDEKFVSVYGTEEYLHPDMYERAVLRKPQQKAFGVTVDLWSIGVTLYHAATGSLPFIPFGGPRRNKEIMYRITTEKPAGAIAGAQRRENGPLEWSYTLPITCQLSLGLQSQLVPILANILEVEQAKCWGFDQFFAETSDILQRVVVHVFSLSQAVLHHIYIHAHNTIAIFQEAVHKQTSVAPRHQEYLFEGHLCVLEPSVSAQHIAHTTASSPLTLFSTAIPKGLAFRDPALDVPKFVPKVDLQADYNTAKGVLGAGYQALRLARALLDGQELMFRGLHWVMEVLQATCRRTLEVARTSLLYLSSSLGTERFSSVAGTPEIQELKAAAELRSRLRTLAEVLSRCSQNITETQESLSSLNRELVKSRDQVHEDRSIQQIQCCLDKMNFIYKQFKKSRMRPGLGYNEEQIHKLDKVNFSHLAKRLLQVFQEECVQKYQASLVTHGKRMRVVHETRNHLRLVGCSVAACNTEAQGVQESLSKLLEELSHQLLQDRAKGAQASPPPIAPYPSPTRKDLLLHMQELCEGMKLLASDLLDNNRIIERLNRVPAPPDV
# [11] = target: T4, Inhibitor of nuclear factor kappa-B kinase subunit epsilon (Homo sapiens); conditions: at 1 µM
# [12] = target: T5, Serine/threonine-protein kinase Nek1 (Homo sapiens) (UniProt Q96PY6); conditions: at 0.1 µM
# T5 sequence (whole entry): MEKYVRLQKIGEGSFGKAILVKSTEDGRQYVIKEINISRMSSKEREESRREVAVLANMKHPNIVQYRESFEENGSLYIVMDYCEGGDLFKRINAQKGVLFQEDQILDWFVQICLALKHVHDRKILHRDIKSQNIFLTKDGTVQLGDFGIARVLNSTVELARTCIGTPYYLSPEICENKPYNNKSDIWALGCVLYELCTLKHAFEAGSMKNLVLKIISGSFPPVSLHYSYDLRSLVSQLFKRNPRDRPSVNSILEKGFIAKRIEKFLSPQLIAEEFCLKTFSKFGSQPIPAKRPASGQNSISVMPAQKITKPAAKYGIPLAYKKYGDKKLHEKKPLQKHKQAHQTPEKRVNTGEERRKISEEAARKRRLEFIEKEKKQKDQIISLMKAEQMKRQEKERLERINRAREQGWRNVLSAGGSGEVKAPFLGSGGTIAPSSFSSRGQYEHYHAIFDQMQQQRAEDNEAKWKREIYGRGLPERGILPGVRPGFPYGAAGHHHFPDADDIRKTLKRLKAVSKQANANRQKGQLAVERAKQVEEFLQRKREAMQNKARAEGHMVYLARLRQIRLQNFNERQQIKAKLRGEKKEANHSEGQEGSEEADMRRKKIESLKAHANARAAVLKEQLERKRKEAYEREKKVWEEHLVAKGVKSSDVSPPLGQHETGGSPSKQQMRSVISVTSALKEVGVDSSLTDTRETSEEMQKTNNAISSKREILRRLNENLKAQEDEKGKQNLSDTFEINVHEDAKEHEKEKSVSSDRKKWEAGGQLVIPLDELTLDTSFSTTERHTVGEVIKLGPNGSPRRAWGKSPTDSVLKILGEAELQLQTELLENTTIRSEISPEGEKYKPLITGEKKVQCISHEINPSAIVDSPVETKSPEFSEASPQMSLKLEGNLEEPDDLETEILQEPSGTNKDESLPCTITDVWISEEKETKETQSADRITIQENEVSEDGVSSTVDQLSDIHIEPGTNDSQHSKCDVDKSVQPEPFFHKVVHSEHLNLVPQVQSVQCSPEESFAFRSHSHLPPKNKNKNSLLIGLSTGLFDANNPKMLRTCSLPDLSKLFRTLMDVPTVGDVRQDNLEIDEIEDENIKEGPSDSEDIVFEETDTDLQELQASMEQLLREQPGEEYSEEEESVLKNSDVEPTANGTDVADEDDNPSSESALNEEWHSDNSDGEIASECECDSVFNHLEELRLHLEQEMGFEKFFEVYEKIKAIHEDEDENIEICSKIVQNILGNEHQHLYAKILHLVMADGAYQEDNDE
# [13] = target: T5, Serine/threonine-protein kinase Nek1 (Homo sapiens); conditions: at 1 µM
# [14] = target: T6, Serine/threonine-protein kinase Nek2 (Homo sapiens) (UniProt P51955); conditions: at 0.1 µM
# T6 sequence (whole entry): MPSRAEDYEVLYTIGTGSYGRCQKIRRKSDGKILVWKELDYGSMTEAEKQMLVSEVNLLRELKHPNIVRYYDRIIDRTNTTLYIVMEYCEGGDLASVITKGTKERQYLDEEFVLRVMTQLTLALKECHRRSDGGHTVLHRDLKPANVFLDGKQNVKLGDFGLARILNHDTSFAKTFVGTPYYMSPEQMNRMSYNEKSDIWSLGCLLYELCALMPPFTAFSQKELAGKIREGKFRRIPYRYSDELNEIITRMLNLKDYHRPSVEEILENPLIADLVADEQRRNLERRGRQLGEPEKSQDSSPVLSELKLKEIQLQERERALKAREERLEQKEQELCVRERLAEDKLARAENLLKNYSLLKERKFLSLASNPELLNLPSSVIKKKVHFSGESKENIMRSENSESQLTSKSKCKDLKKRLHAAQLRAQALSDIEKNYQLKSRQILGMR
# [15] = target: T6, Serine/threonine-protein kinase Nek2 (Homo sapiens); conditions: at 1 µM
# [16] = target: Serine/threonine-protein kinase Nek6 (Homo sapiens) (UniProt Q9HC98); conditions: at 0.1 µM
# [17] = target: Serine/threonine-protein kinase Nek6 (Homo sapiens) (UniProt Q9HC98); conditions: at 1 µM
# [18] = target: Serine/threonine-protein kinase Nek7 (Homo sapiens) (UniProt Q8TDX7); conditions: at 0.1 µM
# [19] = target: Serine/threonine-protein kinase Nek7 (Homo sapiens) (UniProt Q8TDX7); conditions: at 1 µM
# [20] = target: T7, Serine/threonine-protein kinase Nek9 (Homo sapiens) (UniProt Q8TD19); conditions: at 0.1 µM;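 also: reported value is the mean percent inhibition of NEK9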
# T7 sequence (whole entry): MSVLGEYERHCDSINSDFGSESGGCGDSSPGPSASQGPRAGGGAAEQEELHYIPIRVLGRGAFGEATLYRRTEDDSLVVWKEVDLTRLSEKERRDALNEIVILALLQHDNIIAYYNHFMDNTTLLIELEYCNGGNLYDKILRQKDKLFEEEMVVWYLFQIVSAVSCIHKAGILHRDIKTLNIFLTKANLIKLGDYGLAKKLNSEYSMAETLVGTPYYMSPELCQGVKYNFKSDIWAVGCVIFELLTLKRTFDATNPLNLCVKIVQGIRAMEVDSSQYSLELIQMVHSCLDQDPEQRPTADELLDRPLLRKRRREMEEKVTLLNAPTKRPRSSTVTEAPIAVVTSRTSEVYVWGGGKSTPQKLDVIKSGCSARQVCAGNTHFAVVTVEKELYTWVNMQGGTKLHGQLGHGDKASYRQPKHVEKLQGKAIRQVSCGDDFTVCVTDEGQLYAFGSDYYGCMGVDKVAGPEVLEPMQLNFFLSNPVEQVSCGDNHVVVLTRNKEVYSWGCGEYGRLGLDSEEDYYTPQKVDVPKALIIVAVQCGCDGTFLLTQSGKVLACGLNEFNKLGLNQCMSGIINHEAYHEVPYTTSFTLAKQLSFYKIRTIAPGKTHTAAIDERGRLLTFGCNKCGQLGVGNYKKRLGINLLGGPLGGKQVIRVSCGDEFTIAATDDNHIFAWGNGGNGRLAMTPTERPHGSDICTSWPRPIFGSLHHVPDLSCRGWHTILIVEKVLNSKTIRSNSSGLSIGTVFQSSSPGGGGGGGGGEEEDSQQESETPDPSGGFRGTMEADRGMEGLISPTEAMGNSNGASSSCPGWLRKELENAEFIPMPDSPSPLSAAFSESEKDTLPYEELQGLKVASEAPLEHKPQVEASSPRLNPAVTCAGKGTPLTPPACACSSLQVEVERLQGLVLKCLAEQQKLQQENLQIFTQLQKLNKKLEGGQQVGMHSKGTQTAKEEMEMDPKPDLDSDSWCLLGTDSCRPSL
# Chain of Casein kinase II subunit alpha (Homo sapiens) (P68400 whole entry, looked up): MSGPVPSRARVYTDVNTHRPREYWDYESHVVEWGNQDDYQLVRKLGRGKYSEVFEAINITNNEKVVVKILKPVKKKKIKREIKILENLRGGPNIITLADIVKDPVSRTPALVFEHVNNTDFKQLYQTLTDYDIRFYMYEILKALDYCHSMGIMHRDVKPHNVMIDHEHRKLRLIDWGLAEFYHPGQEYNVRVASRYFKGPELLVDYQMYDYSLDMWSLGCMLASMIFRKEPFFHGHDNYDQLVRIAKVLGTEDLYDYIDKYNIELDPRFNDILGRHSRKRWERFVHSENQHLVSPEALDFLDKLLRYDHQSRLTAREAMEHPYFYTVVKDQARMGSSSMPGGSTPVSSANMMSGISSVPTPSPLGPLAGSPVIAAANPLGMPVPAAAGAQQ
# Chain of Serine/threonine-protein kinase Nek6 (Homo sapiens) (Q9HC98 whole entry): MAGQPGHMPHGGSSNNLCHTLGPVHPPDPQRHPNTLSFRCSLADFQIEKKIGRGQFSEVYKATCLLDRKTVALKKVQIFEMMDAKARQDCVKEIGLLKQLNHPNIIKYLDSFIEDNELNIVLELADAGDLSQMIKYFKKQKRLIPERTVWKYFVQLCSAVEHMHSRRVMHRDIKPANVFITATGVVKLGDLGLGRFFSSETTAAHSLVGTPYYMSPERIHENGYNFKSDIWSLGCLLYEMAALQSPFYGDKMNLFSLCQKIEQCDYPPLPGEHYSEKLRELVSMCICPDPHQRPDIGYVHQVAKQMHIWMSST
# Chain of Serine/threonine-protein kinase Nek7 (Homo sapiens) (Q8TDX7 whole entry, looked up): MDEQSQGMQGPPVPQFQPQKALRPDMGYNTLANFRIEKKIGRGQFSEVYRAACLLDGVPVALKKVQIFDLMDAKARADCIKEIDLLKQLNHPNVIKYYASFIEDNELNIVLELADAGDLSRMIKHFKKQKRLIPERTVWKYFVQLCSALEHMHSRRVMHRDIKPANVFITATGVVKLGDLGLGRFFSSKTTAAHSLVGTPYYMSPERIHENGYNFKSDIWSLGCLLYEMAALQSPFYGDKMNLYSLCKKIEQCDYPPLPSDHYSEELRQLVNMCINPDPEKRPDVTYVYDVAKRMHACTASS
# Chain of Sphingosine kinase 1 (Homo sapiens) (Q9NYA1 whole entry): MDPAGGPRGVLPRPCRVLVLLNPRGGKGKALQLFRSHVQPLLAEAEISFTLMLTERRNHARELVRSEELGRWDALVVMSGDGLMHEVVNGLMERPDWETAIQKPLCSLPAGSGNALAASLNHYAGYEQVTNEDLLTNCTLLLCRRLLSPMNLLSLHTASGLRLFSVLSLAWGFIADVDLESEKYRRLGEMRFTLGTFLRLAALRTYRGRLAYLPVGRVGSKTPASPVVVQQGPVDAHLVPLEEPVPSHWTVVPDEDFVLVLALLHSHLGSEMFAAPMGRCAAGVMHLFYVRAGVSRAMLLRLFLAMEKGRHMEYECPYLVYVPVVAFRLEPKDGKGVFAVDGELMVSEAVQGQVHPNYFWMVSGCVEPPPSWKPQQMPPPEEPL
Structure (SMILES),inhibition [1] [%],inhibition [2] [%],inhibition [3] [%],inhibition [4] [%],inhibition [5] [%],inhibition [6] [%],inhibition [7] [%],inhibition [8] [%],inhibition [9] [%],inhibition [10] [%],inhibition [11] [%],inhibition [12] [%],inhibition [13] [%],inhibition [14] [%],inhibition [15] [%],inhibition [16] [%],inhibition [17] [%],inhibition [18] [%],inhibition [19] [%],inhibition [20] [%]
OCc1ccc(-c2nc(-c3ccccn3)c(-c3ccc4c(c3)OCO4)[nH]2)cc1,-4.68,-0.11,0.5,2.74,-0.37,6.97,8.08,5.29,4.72,4.91,5.41,2.17,2.95,5.76,4.54,2.18,0.25,3.26,2.28,5.12
CCCN1CCCC(c2ccc(Nc3nc(Nc4cc(F)ccc4C(N)=O)c4cc[nH]c4n3)c(OC)c2)C1 (stereo not given),3.56,1.62,-1.24,33.5,66.2,6.24,4.21,8.08,4.25,4.93,8.28,3.63,21.6,6.55,11.1,1.92,3.03,6.42,7.03,9.57
